Pf growth 48h: inhibits P. falciparum growth in the first generation, 48 h. P. falciparum luciferase growth in erythrocytes, 48 h. Potency, µM (series often up to 28.7 µM), inactives show top-dose activity change, negative = inhibition, most hits filed as inhibitors. hit rate 5.9% among 310,000
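Cell-based growth assay: transgenic P. falciparum expressing firefly luciferase, cultured in red cells within RPMI 1640 containing 0.5% w/v Albumax, 24 mM bicarbonate and gentamycin. A drop in luciferase activity indicates inhibition.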
Pf growth 96h: inhibits malaria parasite growth, 96 h | P. falciparum luciferase reporter growth, 96 h | Potency, µM (highest dose often 28.7 µM), for the others: top-dose activity change, negative = inhibition, hits mostly inhibitors | hit rate 6.9% among 320,000
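Luminescence readout: decreased luciferase signal marks inhibited growth of reporter-expressing P. falciparum in infected red cells (2% hematocrit, 0.05% parasitemia final), exposed to compound two generations (96 h, 37 C, 5% CO2).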
HCV inh: blocks hepatitis C virus; Potency, µM (top dose mostly 41.8 µM), for the others: at the highest dose activity change, negative = inhibition, most hits filed as inhibitors; AID 651820; Huh7.5.1 HCVcc-Cre infection, luciferase reporter, 44 h; hit rate 3.4% among 340,000
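1,000 cells/well; 4 h culture; + compound; + HCVcc-Cre (~0.5 moi); 44 h; luciferase substrate, RT 15 min; read 15 sec.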
AMA1 RON2 block: disrupts binding of P. falciparum AMA1 to RON2. AlphaScreen AMA1-biotinylated RON2 peptide binding. Potency, µM (series often up to 58.2 µM), for inactives: at the highest dose activity change, negative = inhibition, actives largely listed as inhibitors. hit rate 0.2% among 360,000;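 note: 0% = vehicle wells and -100% = peptide control; nearly all actives have a fitted effect of over 45% in size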
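AMA1 (3D7) with his tag at 25 nM final met compounds first, then biotinylated RON2 peptide at 25 nM; detection used donor plus acceptor beads, 10 µg/mL apiece, read by AlphaScreen after 30 min at room temperature.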
An asterisk follows results filed as active; u = inconclusive; x = not tested or not shown; [ ] = another dose, or the depositor's remark. An excerpt weighted towards active compounds, which were near 11% of everything screened. Calls come from the whole dose curve; as a rule, active = well fitted curve in the direction sought with a large enough effect; inconclusive = small, poorly fitted or top-dose-only effect, or another doubt; inactive = no such curve, though single readings can be large; an effect the other way counts as inactive or inconclusive. Unless noted, % is set by controls: 0 for no effect and ±100 for the full control effect; potency is the fitted concentration of half-maximal effect.

SMILES	Pf growth 48h	Pf growth 96h	HCV inh	AMA1 RON2 block
C[C@@H]1CN([C@@H](C)CO)C(=O)CCCn2nncc2CO[C@H]1CN(C)C(=O)Nc1ccccc1F	x	x	x	10.2%
COc1cccc(CNC(=O)Cn2ccc3cc(S(=O)(=O)N4CCCC4)ccc32)c1	u	21.5%	-28.4%	0.0%
Cc1c(C(=O)N2CCC(N3CCSCC3)CC2)oc2c(F)cccc12	-4.8%	u	1.3%	-4.1%
CCOC(=O)CSc1cc(=O)n(C)c2cc(Cl)ccc12	3.1%	8.8%	7.1%	-1.1%
CC(C)(C)c1ccc(C(=O)N2CCNCC2)cc1	18.1%	x	6.2%	0.9%
CN(C(=O)c1ccc(NC(=O)Cc2cccc(NC(=O)C3CCCN(C(=O)CCc4ccccc4)C3)c2)cc1)C1CCCC1 (stereo unspecified)	0.117µM*	u	u	-1.9%
COC(=O)c1cc(NC(=O)C(C)c2ccc(CC(C)C)cc2)ccc1O (stereo unspecified)	u	u	11.2µM*	-2.9%
C=CCn1c(SCC(=O)OCC)nc2cc(C(=O)NCc3ccco3)ccc2c1=O	x	7.38µM*	u	2.8%
O=C(OCc1cccc(F)c1)c1cc2ccccc2cc1O	10.6%	u	-30.0%	27.2%
Cc1cccc(S(=O)(=O)c2c(N)n(Cc3ccco3)c3nc4ccccc4nc23)c1	8.28µM*	-16.0%	-10.5%	34.4%
COc1ccc2cc(C(=O)CS(=O)(=O)c3ccccc3)c(=O)oc2c1	-3.2%	11.7µM*	15.3%	3.7%
CCCN1CCN(CCNC(=O)Nc2ccccc2Cl)CC1	22.7%	u	13.5%	-10.8%
Cc1oc(-c2cccc3ccccc23)nc1CN1CCN(c2ncnc3ccccc23)CC1	u	1.3%	10µM*	-20.6%
Nc1ncc(S(=O)(=O)c2ccc([N+](=O)[O-])cc2)s1	x	x	3.2%	1.4%
COc1ccc(OC)c2sc(NC(=O)c3ccc(Cl)s3)nc12	x	49.9%	7.5%	26.4%
Cc1[nH]nc(-c2ccc(O)cc2O)c1-c1ccc(Cl)cc1	39.0%	4.3%	u	62.7%
C/C(=N\NC(=S)Nc1cccc(C)c1)c1ccccc1	u	5.22µM*	u	28.9%
COC(=O)c1cc([N+](=O)[O-])c(-n2ccnc2)c([N+](=O)[O-])c1	-28.9%	u	13.2%	-1.0%
COc1ccc(Nc2c(C3CC3)nc3nc(C)cc(C)n23)cc1	x	x	x	0.9%
Cc1ccc(C(=O)NCC(c2ccco2)N2CCOCC2)cc1 (stereo unspecified)	u	6.57µM*	-3.4%[8.37 µM]	6.7%
COc1ccc(S(=O)(=O)Cc2ccccc2)cc1N	18.8%	2.5%	1.7%	15.8%
COC(=O)Cn1c(C)c(C#N)c2ccccc21	12.1%	-7.8%	9.1%	-1.9%
Cc1ccc(N(Cc2ccccc2)C(=O)c2ccc(S(=O)(=O)N3CCOCC3)cc2)cc1	13.1µM*	u	-6.9%	-4.6%
CCOC(=O)c1c(NC(=O)c2cc3n(n2)C(C(F)(F)F)CC(c2cccs2)N3)sc(C)c1C (stereo unspecified)	8.3%	u	-22.2%	8.4%
COc1ccc(CCNC(=O)Cc2cc(OCc3ccccc3)c(OC)cc2[N+](=O)[O-])cc1OC	u	u	u	-4.5%
SMILES	Pf growth 48h	Pf growth 96h	HCV inh	AMA1 RON2 block
COc1cccc(NC(=O)c2cc(-c3cccnc3)nc3c(Cl)cccc23)c1	2.08µM*	1.85µM*	-24.0%	2.3%
c1ccc(CCCCc2ccccn2)cc1	x	x	5.7%	2.0%
COc1ccc(S(=O)(=O)N2CCN(CC(=O)c3[nH]c(C)c(C(C)=O)c3C)CC2)cc1OC	u	u	-7.7%	3.1%
COc1ccc(O)c(C(=O)C2c3ccccc3C(=O)N2c2ccc(C)cc2)c1 (stereo unspecified)	u	1.47µM*	17.9%	-7.2%
CC(C)[C@H](NC(=O)N1c2ccccc2NC(=O)[C@@H]1C(C)C)C(=O)N[C@@H](C(=O)O)c1ccccc1	u	-17.5%	0.355µM*	9.9%
N#CCCn1cc(/C=N/NC(N)=S)c(-c2ccc(-c3ccccc3)cc2)n1	u	u	11.2µM*	87.3%
COc1cccc(-c2nc(N3CCN(C)CC3)c3ccccc3n2)c1O	0.0%	0.0%	u	-6.1%
O=C(NC(=S)N1CCCc2ccccc21)c1ccccc1	3.3%	u	u	-19.5%
Nc1nc(C2CC2)c(Sc2sc(N)nc2C2CC2)s1	26.7%	u	-6.6%	-0.1%
Cc1c(C(N)=O)sc2nc(-c3ccccc3)cn12	97.5%	10.4µM*	u	-1.2%
Cc1ccnc(NC(=S)NC(=O)/C=C/c2ccc(Cl)cc2)c1	57.2%	4.15µM*	13.5%	1.0%
C/C(=N\NC(=O)C(C)Sc1ccccc1)C(C)(C)C (stereo unspecified)	12.2%	108.9%	12.5%	u
COc1ccc(-c2n[nH]c(C)c2-c2ccc(Cl)cc2)c(O)c1OC	u	u	14.1µM*	6.8%
O=C(CN(c1cccc([N+](=O)[O-])c1)S(=O)(=O)c1ccccc1)NCc1cccnc1	5.1%	u	-10.8%	-5.0%
COc1ccc(Br)cc1CN1CCCC(C(=O)N2CCCCCC2)C1 (stereo unspecified)	u	u	3.16µM*	-2.3%
Clc1ccc(OCCCc2nc(-c3cccnc3)no2)c(Cl)c1	6.0%	9.28µM*	-9.3%	31.7%
CCN(c1ccccc1)S(=O)(=O)c1ccc(C(=O)Nc2ncccc2O)cc1	u	5.86µM*	-10.2%	79.3%
C[C@@H]1CN([C@@H](C)CO)C(=O)CCCn2nncc2CO[C@@H]1CN(C)C(=O)c1ccccc1	x	x	x	-2.0%
O=C(CN1CCOCC1)Nc1cc(C(F)(F)F)ccc1Cl	u	11.7µM*	-27.0%	-3.5%
CSc1nc(N)n2nc(-c3ccccc3)cc2n1	345.6%	170.3%	-15.4%	2.2%
O=C(Nc1cccc2ccccc12)c1ccc([N+](=O)[O-])o1	u	5.22µM*	u	-1.2%

Screens from PubChem.
